# Data taken from PubChem BioAssay (NCI).
# Values joined by “and” are separate entries in the source; they are usually repeats but may differ in a detail not shown here. Identical values can stand only once. The panel holds about 83,000 compounds, 20% with a hit somewhere; the sample as a whole holds those more often.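 Cells were grown in 96-well plates and exposed to the test compound at a single concentration for 48 hours; results are reported as percent growth, with values below 10 considered active.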 Active and inactive are the calls of the source.
# Test system: HL-60(TB) leukemia
# Assay: NCI-60 one-dose screen, 48 h (100 = growth as untreated, 0 = no growth, -100 = all killed)
# Conditions: 10 µM unless noted
row,Structure (SMILES),growth
1,CN(C)c1ccc(/C=N/n2c(-c3cc(F)c(Cl)cc3Cl)nn(CN3CCOCC3)c2=S)cc1,101% (inactive)
2,COc1cc(Cl)cc(-c2nn(C(=O)NCCN3CCOCC3)cc2-c2ccncc2)c1,55.7% (inactive)
3,COc1nccc2cc3c(=O)n4c(cc5ccccc54)c(=O)n3c12,93.5% (inactive)
4,COc1cc(C)cc2oc3oc(=O)c(-c4nc5ccccc5s4)cc3c(=O)c12,109% (inactive)
5,CCCCCCCC/C=C/CCCCCCCC1=NC(C)(C)CN1C(C)(C)CO,-59.8% (active)
6,CC(C)N(CCOc1cccc(-c2nc3sccn3c2-c2ccnc(S(C)(=O)=O)n2)c1)C(C)C,80.8% (inactive)
7,COc1ccc(-c2ccc3c(c2)sc2nc(-c4ccc(F)cc4)cn23)cc1,92% (inactive)
8,O=C(Nc1ccc([N+](=O)[O-])cc1Cl)c1cc(Cl)ccc1O,-30.7% (active) and -30.9% (active)
9,CC(CN=Cc1ccccc1O)N=Cc1ccccc1O (stereo not given),110% (inactive) and 83% (inactive)
10,CCCC(=O)Oc1ccc(/C(=C(\C)c2ccccc2)c2ccc(OCCN(CC)CC)cc2)cc1,39.2% (inactive)
11,CC(C)Sc1ncnc2nc[nH]c12,95% (inactive)
12,CC(C)OC(=O)c1ccc2[nH]c(O)c(C(=Nc3ccc(N(C)C(=O)CN4CCN(C)CC4)cc3)c3ccccc3)c2c1,-50.2% (active)
13,COc1ccc2c(=O)cc(C(Cl)(Cl)Cl)oc2c1,-32.6% (active)
14,CC(=O)Nc1ccc(/C=C/C(=O)c2ccccc2)cc1,79% (inactive)
15,CNc1cc(-c2cccc(OC(F)(F)F)c2)nc2ccc(N3CCCC3)cc12,-43% (active) and -44.1% (active) and 1.92% (active)
16,O=C(/C(=C\c1ccc([N+](=O)[O-])cc1)S(=O)Cc1ccc(Cl)cc1)c1ccc(Cl)cc1 (stereo not given),59.4% (inactive)
17,CC(C)CNC(=O)c1ccccc1C(=O)NC1(C(=O)NCC(C)C)CCCC1,92.9% (inactive) and 97.4% (inactive)
18,COc1ccc(/C=C2\N=C3SC=C(N)N3C2=O)cc1,-40% (active)
19,Nc1ccccc1SC(CC(=O)c1ccccc1)c1ccc([N+](=O)[O-])cc1 (stereo not given),95.8% (inactive) and 74.9% (inactive)
20,COc1ccc(-c2cn[nH]c2-c2ccc(OC)c(O)c2)cc1,46.1% (inactive)
21,ClCC(Cl)C1CCC(Cl)C(Cl)C1 (stereo not given),89.6% (inactive)
22,C=C(C)[C@@H]1CC[C@]2(C(=O)NCC(=O)OC)CC[C@]3(C)[C@H](CC[C@@H]4[C@@]5(C)Cc6c([nH]c7ccccc67)C(C)(C)[C@@H]5CC[C@]43C)[C@@H]12,64.8% (inactive)
23,COCCNCC(O)Cn1c2ccc(Cl)cc2c2cc(Cl)ccc21 (stereo not given),-42.6% (active)
24,COc1ccc(-c2nc(-c3nc4ccc(F)cc4[nH]3)cc3c2[nH]c2ccccc23)cc1,26.1% (inactive)
25,N#Cc1c(-c2ccc(C(F)(F)F)cc2)cc(N2CC(O)C2)n2c1nc1ccccc12,118% (inactive)
